HIV RNase H inh-1: inhibitors of HIV-1 reverse transcriptase RNase H; RT-RNase H RNA/DNA duplex cleavage, fluorescence; inhibition, % at 10 µM; AID 565; P04585; 1.9% of 65,000 active; in the data active means inhibition above about 50%
HIV RNase H inh-2: confirmation of HIV-1 reverse transcriptase RNase H inhibitors; shares compounds with HIV RNase H inh-1; inhibition, % at 10 µM; Recombinant RT RNase H, fluorescent RNA/DNA duplex cleavage; 39% of 1,000 active; in the data active means inhibition above about 48%
* = called active by the depositor; ? = inconclusive. This excerpt belongs to a sample that is enriched for hits.

SMILES	HIV RNase H inh-1	others
Cc1ccccc1N1C(=O)c2sc3nc4c(c(=O)n3c2C1=O)CCC4	88*	HIV RNase H inh-2=80*
CCOC(=O)c1ccc(N2C(=O)C3CC=CCC3C2=O)cc1 (stereo not drawn)	-7
CCCNC(=O)c1c(N)n(-c2cccc(OC)c2)c2nc3ccccc3nc12	-7
COC(=O)c1c(C)cc(C)n2c1nc1ccccc12	-15
COc1ccc(C2CC(=O)N3CN(c4ccc(C)c(Cl)c4)CSC3=C2C#N)cc1 (stereo not drawn)	21
Cc1sc2c(c1C)c(=O)n(-c1ccccc1)c1nnc(C)n21	-6
COC(=O)c1ccc(OC(=O)C2CC(=O)N(c3ccc(C)cc3C)C2)cc1 (stereo not drawn)	4
COCCNC(=O)c1c(N)sc2c1CCCC2	63*	HIV RNase H inh-2=10
O=C(Nc1ccc(Nc2ccccc2)cc1)c1ccco1	-7
COC(=O)c1cc(=O)n2c(-c3ccc(OC)cc3)csc2n1	-6
CCc1ccc(-c2cn(-c3nc(C)cc(C)n3)c(=N)o2)cc1	7
Cc1ccc(-c2ccc(CCC(=O)O)n2Cc2ccco2)cc1	0
Cc1cccc(NC(=O)c2cc(NC(=O)c3ccco3)ccc2N2CCCCC2)c1	73*	HIV RNase H inh-2=?
Cc1cc(C)c(C#N)c(SCC(=O)OC2CCCCC2)n1	-44
COC(=O)C(Cc1cnc[nH]1)NC(=O)C1CCC(=O)N1 (stereo not drawn)	-7
O=C(Nc1ccccc1N1CCCC1)c1ccc2c(c1)OCO2	-30
CCn1c(=O)c(C(=O)Nc2cnccn2)c(O)c2ccccc21	-19
Cc1ccc(C(=O)N2CCN(c3ccc(Cl)cc3)CC2)cc1	2
O=C1C2C3c4ccccc4C(c4ccccc43)C2C(=O)N1Cc1ccco1 (stereo not drawn)	-4
O=C(CSc1nnnn1Cc1ccccc1)Nc1ccc2c(c1)OCO2	-42
COc1ccccc1NC(=O)c1oc2ccccc2c1NC(=O)c1ccco1	24
CCOC(=O)c1cnn(-c2nc(C)nc3sc4c(c23)CCC4)c1N	-7
O=C(NC1CC1)c1ccc(-c2nc3ccccc3s2)s1	-5
COc1ccccc1-c1ccc(=O)n(CC(=O)NC(C)(C)C)n1	-7
O=C(NC1=NCCS1)c1ccc(-c2ccc(Cl)cc2)o1	-13
SMILES	HIV RNase H inh-1	others
Cc1ccc(C)n1-c1ccc(C(=O)NCC2CCCO2)cc1 (stereo not drawn)	-7
Cc1ccsc1/C=c1\sc2ncnn2c1=O	2
COCCOC(=O)c1c(C)nc(SCC(=O)Nc2ccc(C)cc2)c(C#N)c1-c1ccco1	0
CCn1c(O)c(/C=N/n2cnnc2)sc1=S	61*	HIV RNase H inh-2=0
O=C(CSc1nc2sc3c(c2c(=O)n1-c1ccccc1)CCCC3)NCc1ccco1	62*	HIV RNase H inh-2=53*
Cc1cc(Nc2ccc(Br)cc2F)n2nc(C)nc2n1	-17
O=C1NC(=O)c2cc(NC(=O)C3CCCCC3)ccc21	-16
CCCn1c(=O)n(C)c(=O)c2c3oc(=O)c(NC(=O)c4ccc(F)cc4)cc3[nH]c21	1
COc1cccc(CN(C)CC(=O)NC(=O)NCc2ccco2)c1	0
COc1cccc(C2=NOC(C(=O)NCCN3CCOCC3)C2)c1 (stereo not drawn)	-3
Cc1cc(C)cc(OCC(=O)NCC2CCCO2)c1 (stereo not drawn)	-31
CCOC(=O)C1CCN(S(=O)(=O)c2cccc(-c3csc(C)n3)c2)CC1	23
Cc1cccc(N2CC34C=CC(O3)C(C(=O)O)C4C2=O)c1 (stereo not drawn)	-8
COc1ccc(N2CCN(CCCNS(=O)(=O)c3c(C)noc3/C=C/N(C)C)CC2)cc1	-1
COC(=O)c1ccccc1S(=O)(=O)N(Cc1cc2cc3c(cc2[nH]c1=O)OCO3)C1CCCCC1	53*	HIV RNase H inh-2=52*
Nc1nnc(Cc2ccc(Cl)c(Cl)c2)s1	21
Cc1c(C(=O)N2CCCCC2)sc(N)c1C#N	-19
CCS(=O)(=O)N1CCC(C(=O)N2CCc3ccccc3C2)CC1	-2
Cc1cccc(N2CSC3=C(C#N)C(c4ccc(C)o4)CC(=O)N3C2)c1 (stereo not drawn)	94*	HIV RNase H inh-2=55*
c1ccc2c(c1)nnn2Cc1nnc2sc(-c3ccncc3)nn12	75*	HIV RNase H inh-2=70*
CCc1ccc2[nH]c(=O)c(CN(Cc3ccc4c(c3)OCO4)C(=O)c3ccco3)cc2c1	58*	HIV RNase H inh-2=20
CC(=O)C1C(c2ccc(F)c(F)c2)NC(=O)NC1(O)C(F)(F)F (stereo not drawn)	-6
CN(Cc1ccccc1)S(=O)(=O)c1ccc(NC(=O)C2CCCO2)cc1 (stereo not drawn)	4
CCCCCC(=O)N(O)C1CC(=O)N(c2ccccc2)C1=O (stereo not drawn)	16
CCOc1cccc(C2c3c(oc4cc(C)c(C)cc4c3=O)C(=O)N2CCCN(C)C)c1 (stereo not drawn)	12
SMILES	HIV RNase H inh-1	others
CCCCOc1ccc(-c2c(C#N)c(N)nc(SCC(N)=O)c2C#N)cc1	63*
CCOC(=O)c1c(N)ssc1=S	85*	HIV RNase H inh-2=?
CC(C)(C)C(=O)C(Oc1cccc2nonc12)n1cncn1 (stereo not drawn)	-8
C=CCOC(=O)C1=C(C)OC(N)=C(C#N)C1c1ccccc1F (stereo not drawn)	4
CCOC(=O)c1cc(-c2nnc(SCC(=O)Nc3ccc(F)cc3)o2)c(C)nc1C	70*	HIV RNase H inh-2=2
CCn1cc(C(=O)NCc2ccco2)c(=O)c2cc(S(=O)(=O)N3CCCCCC3)ccc21	-24
CCOC(=O)N1CCN(c2ncnc3c2oc2nc(CC(C)C)c4c(c23)CCC4)CC1	-3
O=C(O)CCCC(=O)N1CCN(C(c2ccccc2)c2ccccc2)CC1	-10
CC1=C(C(=O)N2CCCCC2)C(c2cccs2)C2=C(CCCC2=O)N1 (stereo not drawn)	-2
O=C(NS(=O)(=O)c1ccc2c(c1)OCCO2)c1ccccc1	-7
COc1ccc(S(=O)(=O)N2CCN(Cc3ccccc3)CC2)cc1	-4
N#CCCN1CCN(C(=S)c2ccc(-c3cccc(Cl)c3)o2)CC1	-4
NC(=O)CN1CCN(C(=O)Nc2ccccc2)CC1	-18
O=C(c1ccco1)N1CCC(c2nc(-c3ccc(F)cc3)no2)CC1	-7
CC(NS(=O)(=O)c1ccccc1)C(c1cccs1)N1CCN(C)CC1 (stereo not drawn)	-4
Cn1cc(SCC(=O)NCc2ccc3c(c2)OCO3)c2ccccc21	-34
Cc1cc(C(c2nnnn2Cc2ccccc2)N2CCOCC2)c(C)n1-c1ccc2c(c1)OCO2 (stereo not drawn)	14
COc1ccc(N2CCN(Cc3cc(=O)oc4cc(-c5ccccc5)c(O)cc34)CC2)cc1	92*	HIV RNase H inh-2=69*
Cn1c(N)c(C(=O)NCc2ccccc2)sc1=S	-6
COc1ccccc1NC(=O)c1sc2nc(-c3ccco3)ccc2c1N	84*	HIV RNase H inh-2=45
CC(C)Cn1c(=O)c(C(=O)Nc2ccncc2)c(O)c2ccccc21	71*	HIV RNase H inh-2=47
CCC1Cc2c(nc3c4c(nc(N5CCOCC5)c(C#N)c24)NC(C)=N3)O1 (stereo not drawn)	-3
CCOC(=O)/C(C(C)=O)=C1\OC(=O)c2ccccc21	-4

Screening results deposited in PubChem BioAssay by University of Pittsburgh Molecular Library Screening Center.
